In PubChem BioAssay (NCI):
Compounds without any hit were thinned out: in the full panel of roughly 79,000, 15% have a hit. A number with no mark means an inactive call. The source made the active and inactive calls. Rule as the data show it: active = growth inhibition above about 70%; inactive = the rest.

Key:
[1] = NCI Yeast Anticancer Drug Screen. Data for the rad50 strain (AID 155);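 also: 0% = growth of vehicle-only cultures of the same strain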; settings: S. cerevisiae rad50 strain growth inhibition; at 50.0 µM; stronger effect = higher value
Procedure, shortened: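 Inhibition values express reduced yeast growth in compound-treated cultures relative to vehicle-treated controls.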

[2] = NCI Yeast Anticancer Drug Screen. Data for the mec2-1 strain (AID 157); settings: S. cerevisiae mec2-1 strain, at 50.0 µM, stronger effect = higher value
Procedure, shortened: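 Using mec2-1 yeast: add compound, measure growth, express inhibition versus vehicle-treated cultures.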

[3] = NCI Yeast Anticancer Drug Screen. Data for the sgs1 mgt1 strain (AID 161);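 also: 0% = growth of cultures given vehicle only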; settings: S. cerevisiae sgs1 mgt1 strain, at 50.0 µM, stronger effect = higher value
Procedure, shortened: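 This yeast growth screen uses a strain with defined DNA-repair lesions; compound-treated growth is compared with vehicle-treated growth.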

[4] = NCI Yeast Anticancer Drug Screen. Data for the cln2 rad14 strain (AID 165);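 also: 0% = growth equal to vehicle treated cultures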; settings: S. cerevisiae cln2 rad14 strain, at 50.0 µM, stronger effect = higher value
Procedure, shortened: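 Yeast strain cln2 rad14, bearing defects in cell cycle control and DNA repair, serves as the test system; values reflect growth inhibition compared with vehicle.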

[5] = NCI Yeast Anticancer Drug Screen. Data for the bub3 strain (AID 167); settings: S. cerevisiae bub3 mutant strain, at 50.0 µM, stronger effect = higher value
Procedure, shortened: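 Steps: expose the mutant yeast strain to compound; grow alongside vehicle-treated cultures; measure growth; express inhibition against the vehicle cultures.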

[6] = NCI Yeast Anticancer Drug Screen. Data for the mlh1 rad18 strain (AID 175); settings: S. cerevisiae mlh1 rad18 strain growth inhibition; at 50.0 µM; stronger effect = higher value
Procedure, shortened: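 Steps: expose repair-defective yeast to compound; measure growth; express inhibition against vehicle-treated controls.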

SMILES	growth inhibition [1]	growth inhibition [2]	growth inhibition [3]	growth inhibition [4]	growth inhibition [5]	growth inhibition [6]
CN(C)Cc1cc(O)c(O)c(CN(C)C)c1	-16.6%	-19.9%	-8.45%	5.4%	-40.2%	13.1%
CCCCCCCCCCCCCC(=O)Oc1ccc([N+](=O)[O-])cc1	-2.65%	0.05%	-13.1%	11.2%	-9.2%	14.4%
C=CCNC(=O)NCCCC(NC(C)=O)C(=O)NCc1ccccc1 (stereo unspecified)	-20.9%	-21.3%	-14.7%	6.75%	-22.3%	-20.6%
COC(=O)c1cccc2c1ccc1ccc3ccccc3c12	-7.9%	-19.4%	-7.05%	-84.5%	-10.2%	-17.9%
COC(=O)Nc1cn2nc(C)sc2n1	-17.4%	11.4%	-10.1%	-16.1%	2.6%	-6.95%
Nc1nc(N)nc(-c2ccccc2N)n1	2.2%	-7.5%	-14.2%	-45%	-22.8%	5.6%
NCCCNC/C=C/CNCCCN	25.8%	-0.5%	2.7%	11.2%	-0.8%	-2.45%
CCC1(C)NN=C2C(=CC=C3NNC(C)(CC)N32)n2cccc21 (stereo unspecified)	36.9%	8.8%	-19.1%	3.5%	-2.65%	26.4%
CSC(C(OC(C)=O)C(OC(C)=O)C(OC(C)=O)C(COC(C)=O)OC(C)=O)n1cnc2c(=S)nc[nH]c21 (stereo unspecified)	26.4%	-12.4%	-11.6%	13.2%	-0.45%	1.95%
O=C(O)c1c2ccccc2nc2c1sc1ccccc12	-17.9%	-8%	-3.05%	-63.6%	-1.45%	-7.85%
CC1=CC(O)C(C(O)(C(F)(F)F)C(F)(F)F)C(C)(C)C1 (stereo unspecified)	-26.8%	-41.2%	-9.95%	-4.6%	0.15%	-1.25%
Nc1nc(Cc2ccccc2)cs1	24.7%	24.7%	16.1%	7.5%	3.35%	12.6%
CC/C=C(C)/C=N\NC(=O)c1ccc[n+](C)c1	21.8%	12.6%	17.6%	23.6%	-3.9%	2.55%
Cc1nc(N)nc(N)c1N1CCN(c2ccc(C(=O)NC(C(=O)O)C(=O)O)cc2)CC1	-4.8%	-15.6%	-25.8%	4.55%	-38.2%	-37.8%
CC1(C)OC(=O)C(C(N)=O)C1c1ccc(Cl)cc1 (stereo unspecified)	6.15%	0.8%	-5.65%	-3%	-6.25%	13.8%
CC(=O)N1CC=CCC1	-16.6%	5.85%	-17.9%	-7.5%	-1.55%	-2.85%
CNC(=O)C1CCC(=O)N1Cc1c[nH]c2ccccc12 (stereo unspecified)	-4.6%	-8.65%	-1.75%	2.25%	8.75%	-5.45%
COc1ccc(OC)c(C(=O)CCCCCCCCC(=O)c2cc(OC)ccc2OC)c1	27.2%	8%	3.85%	25.4%	-3.95%	7.25%
O=C1C(Cl)C(c2ccc(O)cc2)N1n1cnc2ccccc2c1=O (stereo unspecified)	56.6%	37.9%	59.4%	31.9%	32.8%	36.6%
C\C(=C/C(=N/N=C\c1ccccc1O)c1ccccc1)c1ccccc1	13.8%	10.9%	-4.45%	-3.5%	5.6%	5.15%
CCOC(=O)C(C#N)=C1CC(C)OC(C)C1 (stereo unspecified)	12.3%	0.65%	5.85%	-33.6%	17.4%	4.15%

SMILES	growth inhibition [1]	growth inhibition [2]	growth inhibition [3]	growth inhibition [4]	growth inhibition [5]	growth inhibition [6]
COc1ccc(C2C3=C(CC(C)(C)CC3=O)Oc3cc4c(cc32)OCO4)cc1 (stereo unspecified)	-2.7%	-0.05%	-25%	-0.45%	0%	-4.95%
CCN(CC)C(=O)c1ccc[n+](Cc2ccc(Cl)c(Cl)c2)c1	3.15%	-8.25%	-8.75%	6.45%	1.2%	9.25%
CCCCCCCCCCCCC1CC(=O)OC1=O (stereo unspecified)	3.65%	-15.4%	13%	18.1%	32.5%	-8.85%
CCOC(OC(C)=O)[C@@H]1C=C[C@H](C)N(c2ccc([N+](=O)[O-])cc2)O1 (stereo partly specified)	25.4%	13.9%	39.5%	18.1%	42.6%	32.8%
Cc1cccc(C)c1NC(=O)C(=O)CC(=O)CO	-9.45%	-18.3%	14.1%	10.8%	21%	-6.25%
Cc1ccc2c(c1)[nH]c(=S)n2/C=C1\C(=O)Oc2ccccc2C1=O	-43.8%	-42.1%	-44.4%	-31.7%	-42%	-46%
COc1cc2c3c(c1)CCCN3CCC2	-40.6%	-17%	-20.5%	-4.95%	13.2%	-17.6%
COc1ccc(NC(=O)N(C)Cc2ccccc2Cl)cc1	-0.35%	-10.8%	1.9%	-12.6%	11.2%	0.4%
O=C(O)C1C=CCC2C(O)C=CC(=O)C12 (stereo unspecified)	-5.95%	-31.2%	-1.05%	-2.4%	-11%	-5.9%
[N-]=[N+]=CC(=O)CCN1C(=O)c2ccccc2C1=O	-9.85%	-0.85%	-4.75%	-3.85%	1.15%	-1.55%
C[N+](C)(N)c1nc(N)c(C#N)c(C#N)c1C#N	13.6%	-18.7%	-10.9%	-24.4%	5.1%	13.8%
CCCCc1c2c(nn1C(C)=O)C(=O)C=C(Nc1ccccc1)C2=O	21.8%	21.8%	19.7%	-7.65%	4.7%	9.5%
O=C(CC1Sc2ccccc2NC1=O)Nc1cc(Cl)ccc1Cl (stereo unspecified)	-2.6%	-18.3%	-4.55%	25.3%	8.7%	-1.45%
CC(C)C1CC[N-]CC1.CC(C)C1CC[N-]CC1.[Cl][Pt+2][Cl]	82.6% (active)	48%	86.3% (active)	18.9%	36.6%	75.4% (active)
CCC(=O)c1ccc(OC(=O)Nc2ccc(Cl)cc2[N+](=O)[O-])cc1	2.25%	42.8%	38.5%	-0.75%	26.2%	-124%
CC(C)([NH-])C[NH-].O=C(O)CCO.[Pt+2]	27.8%	-8.8%	-2.8%	17.6%	8.65%	14.2%
CCOC(=O)C1(C(=O)OCC)CCCCC1=O	13.2%	-15.2%	-22.9%	11.2%	-46.6%	-1.1%
CCOC(=O)Nc1ccc(S(=O)(=O)c2ccc(Nc3ccnc4cc(Cl)ccc34)cc2)cc1	17.1%	10.2%	27.2%	-35.8%	5.45%	47.8%
S=C(OCCCCCn1cnc2c(=S)nc[nH]c21)Oc1ccccc1	-13%	16%	7.1%	-45.8%	-5.25%	-12.7%
CCN(CC)CCNc1ccc(C)c2sc3ccc(N)cc3c(=O)c12	30.3%	18.1%	8.9%	28.3%	-0.35%	19.8%
